Bioassay records as filed in PubChem BioAssay.
tim10-1 inh = growth inhibitors of tim10-1 mutant yeast. 330,000 compounds, 2.2% hits. inhibition, % at 20 µM. S. cerevisiae tim10-1 ts strain growth, BacTiter-Glo, 24 h;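 active = inhibition of at least 40%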;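 note: mutant grown at 25 °C; 0% = DMSO wells with yeast and 100% = wells holding no yeast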
tim23-1 inh = growth inhibitors of tim23-1 mutant yeast; S. cerevisiae tim23-1 growth, BacTiter-Glo luminescence, 24 h; inhibition, % at 20 µM; 330,000 compounds, 1.3% hits;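 active = growth inhibition of the mutant yeast at or above 50%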;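 note: temperature-sensitive mutant grown at 25 °C; plate controls were DMSO-treated mutant yeast for no effect and medium wells lacking yeast for full effect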
SKKanGAS inh = inhibitors of SKKanGAS S. pyogenes growth in kanamycin (SK-promoter or general growth effect). 300,000 compounds, 1.3% hits. BacTiter-Glo, 6 h. AID 1662. inhibition, % at 7.5 µM;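 active = mean replicate score, as percent of positive control median, at least 50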;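 note: strain carries kanamycin resistance gene driven by streptokinase promoter and grows in 40 µg/ml kanamycin; loss of luminescence reflects streptokinase promoter inhibition or plain growth inhibition; 0% = median of DMSO wells and 100% = positive control at its reference dose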
TIM10 inh = inhibits growth of TIM10 yeast strain. S. cerevisiae TIM10 strain growth, BacTiter-Glo luminescence, 24 h. 330,000 compounds, 1.4% hits. inhibition, % at 10 µM;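 active = inhibition of 40% or more at the single tested concentration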;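 note: wild-type TIM10 isogenic control strain grown at permissive 25 °C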
NALP3 yeast inh = NALP3 inhibition in yeast. Yeast reconstituted NLRP3/ASC/caspase-1, beta-gal luminescence, 24 h. inhibition, % at 10 µM. 330,000 compounds, 0.39% hits. AID 2825;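 active = inhibition of 50% or more; inactive = inhibition below 50%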;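 note: plate controls were induced DMSO wells for no effect and uninduced yeast grown without galactose for full effect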
PfHsp90 set2 = growth inhibition of yeast expressing Plasmodium Hsp90; S. cerevisiae expressing PfHsp90, BacTiter-Glo ATP, 48 h; yeast lacking PDR1 and PDR3 efflux regulators; 310,000 compounds, 0.32% hits; inhibition, % at 9.4 µM;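 active = every replicate shows inhibition above about 80%, whatever the replicate mean, limit read from the data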;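 note: 0% = DMSO neutral controls and 100% = 20 µM radicicol positive controls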
NALP3 confirm = NALP3 inhibition confirmation in yeast | shares compounds with NALP3 yeast inh | 1,300 compounds, 81% hits | yeast expressing human NALP3, luminescence | inhibition, % at 10 µM | AID 435006; in the data active = inhibition above about 48%
Casp1 ASC ctr = counter-screen for NALP3 inhibitors: yeast caspase-1-ASC | shares compounds with NALP3 yeast inh | yeast expressing Caspase-1-ASC, luminescence counter screen | inhibition, % at 10 µM | 1,000 compounds, 66% hits
NALP3 yeast rt = yeast NALP3 inhibition, confirmed on retest | shares compounds with NALP3 yeast inh | yeast expressing human NALP3, luminescence read-out | inhibition, % at 10 µM | 1,000 compounds, 53% hits | AID 488794
tim10-1 confirm = confirmation of tim10-1 mutant yeast growth inhibitors | shares compounds with tim10-1 inh | AID 463213 | inhibition, % at 20 µM | 7,400 compounds, 56% hits | S. cerevisiae tim10-1 ts strain growth, BacTiter-Glo, 24 h;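 active = inhibition of yeast growth at or above a set limit in either of two repeat tests at 20 µM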;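 note: tim10-1 mutant grown at permissive 25 °C to find synthetic lethal compounds; 0% = DMSO yeast wells and 100% = medium wells without yeast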
TIM10 conf = confirmation of TIM10 yeast growth inhibitors; shares compounds with TIM10 inh; S. cerevisiae tim10 strain growth, BacTiter-Glo luminescence, 24 h; inhibition, % at 10 µM; 4,600 compounds, 63% hits; AID 463215;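 active = inhibition of yeast growth at or above a set limit in either of two replicates at 10 µM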;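 note: this counterscreen used the strain with wild-type TIM10; 0% = yeast with DMSO and 100% = medium wells lacking yeast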
tim23-1 conf = tim23-1 yeast growth inhibition, confirmed; shares compounds with tim23-1 inh; S. cerevisiae tim23-1 growth, BacTiter-Glo luminescence, 24 h; inhibition, % at 20 µM; 4,400 compounds, 83% hits;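 active = inhibition above about 39% in either of two replicate wells at 20 µM, limit read from the data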;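 note: temperature-sensitive tim23-1 mutant grown at 25 °C; 0% = DMSO wells with yeast and 100% = medium wells without yeast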
An asterisk follows results filed as active; / = not tested or not shown. Hits are enriched below; roughly 4.6% of the tested compounds scored in any of these assays. Cut-off read from the data, not from the text of the source, unless noted: active = inhibition above about 50%; inactive = the rest.

SMILES	tim10-1 inh	tim23-1 inh	SKKanGAS inh	TIM10 inh	NALP3 yeast inh	PfHsp90 set2	NALP3 confirm	Casp1 ASC ctr	NALP3 yeast rt	tim10-1 confirm	tim23-1 conf	others
O=C(/C=C\Nc1ccccn1)c1ccccc1	11	52*	8	48*	63*	-12	46*	59*	54*	/	80*	TIM10 conf=52*
COC(=O)[C@H]1C[C@H](C(=O)O)[C@@H](C)C1(C)C	18	12	/	-5	1	15	/	/	/	/	/
c1ccc(-c2cc3cc4c(cc3cn2)OCO4)cc1	-32	62*	/	-17	55*	3	58*	71*	67*	/	50*
Oc1c(Cl)cc(Cl)cc1Sc1cc(Cl)cc(Cl)c1O	-80	34	106*	45*	97*	/	99*	/	/	/	/	TIM10 conf=39*
O=c1c2ccc(Cl)cc2nc(-c2ccc([N+](=O)[O-])cc2)n1O	33	55*	1	63*	57*	18	81*	62*	54*	/	63*	TIM10 conf=45*
CSc1cnn(-c2ccccc2)c(=O)c1SC	6	2	2	8	-15	22	/	/	/	/	/
Cc1cccc(NC(=S)NC(=O)c2ccc(Br)o2)c1C	-4	-1	2	-2	45	14	/	/	/	/	/
COc1cccc(N2CC(NC(=O)C(=O)c3c[nH]c4ccccc34)CC2=O)c1 (configuration not stated)	13	18	29	11	15	/	/	/	/	/	/
O=C(NC(=S)Nc1ccc2c(c1)OCCO2)c1ccccc1F	34	17	0	31	11	-17	/	/	/	/	/
Cc1nc2ccc(C(C(F)(F)F)(C(F)(F)F)C(F)(F)F)cc2[nH]1	30	59*	-1	35	95*	4	90*	89*	80*	/	66*
Oc1ccc(/C=C/c2ccnc3ccccc23)cc1	20	12	-4	24	21	3	/	/	/	/	/
CN(C(=O)COC(=O)c1cc(S(=O)(=O)N2CCOCC2)ccc1Cl)C1CCS(=O)(=O)C1 (configuration not stated)	5	13	-4	3	-18	-23	/	/	/	/	/
O=C(CCCOc1ccc(Cl)cc1Cl)NCCc1ccccn1	17	18	7	3	20	-3	/	/	/	/	/
O=C(N/N=C/C(Cl)=C\c1ccccc1)c1cccs1	-27	64*	-7	25	60*	6	69*	/	/	/	64*
COCCCNc1nc(-c2ccc(Cl)cc2)nc2ccccc12	46*	59*	0	27	26	2	/	/	/	34*	54*
Cc1cccc(NCc2cc(Cl)cc(Cl)c2O)n1	43*	52*	4	29	53*	-12	51*	57*	56*	27	56*
CC(=O)O[C@]1(C(C)=O)CC[C@H]2[C@@H]3C[C@H](C)C4=CC(=O)CC[C@]4(C)[C@H]3CC[C@@]21C	21	14	-4	0	10	11	/	/	/	/	/
Cn1cccc1-c1nc2ccccc2n1Cc1ccccc1	39	20	-5	30	-108	-3	-15	/	/	/	/
Cc1ccc(NC(=O)COC(=O)c2ccccc2Nc2ccccc2)cc1	-5	11	1	5	15	4	/	/	/	/	/
COc1ccc2c(=O)c(-c3nc(C)cs3)coc2c1	43*	52*	4	64*	77*	26	54*	68*	66*	33*	65*	TIM10 conf=-39
O=C(O)c1ccc(N2CCc3ccccc32)c([N+](=O)[O-])c1	3	2	4	17	6	0	/	/	/	/	/
Clc1ccccc1-c1nnc(-c2ccc3c(c2)OCO3)o1	0	22	-6	2	34	1	/	/	/	/	/
CCOc1cc(/C=C\[N+](=O)[O-])ccc1OCC(=O)Nc1ccccc1C	13	58*	58*	56*	58*	110*	25	/	/	/	78*	TIM10 conf=13
O=C(NCC(=O)N1CCN(c2ccccc2)CC1)c1cccs1	-12	2	-3	-11	8	-5	/	/	/	/	/
O=c1c2ccccc2oc2cc(-c3ccc4cc[nH]c4c3)ccc12	3	7	/	6	-7	1	/	/	/	/	/
SMILES	tim10-1 inh	tim23-1 inh	SKKanGAS inh	TIM10 inh	NALP3 yeast inh	PfHsp90 set2	NALP3 confirm	Casp1 ASC ctr	NALP3 yeast rt	tim10-1 confirm	tim23-1 conf	others
COc1ccc(N=Cc2nc(-c3ccccc3)oc2OC(C)=O)cc1	46*	70*	-3	48*	1	-11	/	/	/	47*	63*	TIM10 conf=26
O=C(NCCCN1CCOCC1)c1c(O)c2cc(Br)cc(Br)c2[nH]c1=O	51*	46	/	67*	63*	-25	81*	31	39	47*	/	TIM10 conf=74*
O=C1NC(Cc2ccccc2)c2nc3cc(F)ccc3c(=O)n2-c2ccccc21 (configuration not stated)	20	24	/	12	11	/	/	/	/	/	/
COc1ccc(CNC(=O)c2c(C)oc3c2C(=O)c2ccccc2C3=O)cc1	83*	89*	87*	57*	69*	-20	71*	5	43	74*	86*	TIM10 conf=68*
C=C(C)COc1ccc2c(C)c(CC(=O)OC)c(=O)oc2c1C	80*	61*	/	87*	66*	29	78*	83*	80*	76*	65*	TIM10 conf=88*
CC(C)c1ccc(-c2csc(NC(=O)c3cccs3)c2C(=O)O)cc1	76*	67*	30	81*	71*	30	84*	76*	74*	86*	89*	TIM10 conf=92*
CC(C)N(CCNC(=O)c1nn(Cc2ccccc2)c(=O)c2ccccc12)C(C)C	-5	-7	1	2	8	0	/	/	/	/	/
CCCNC(=O)c1ccc(-c2nc3ccccc3s2)s1	3	56*	10	55*	58*	56	76*	32	33	/	77*	TIM10 conf=33*
O=C(Nc1cccc(Cl)c1)C1CCCCC1	25	66*	/	33	50*	4	55*	38	38	/	69*
CN(C)c1ccc(/C=N/Nc2nncc3ccccc23)cc1	/	/	10	/	/	4	/	/	/	/	/
